# Tg IFNy HTS – inhibitors of Toxoplasma gondii growth with IFN-gamma; Toxoplasma gondii growth in IFN-gamma-treated host cells; stronger effect = lower value; activity change, negative = inhibition, % (concentration not given with the values); 69,000 tested, 3.8% active; in the data active = activity change below about -70%, passing the limit was not always enough;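 also: host cells are HeLa cells infected with Toxoplasma gondii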
# The depositor's hits bear a star; i = inactive; ! = repeats disagree. This excerpt belongs to a sample that is enriched for hits.
SMILES,Tg IFNy HTS
COC(=O)c1c(NCC(C)C)c2cccc(Cl)c2[nH]c1=O,-7
Cc1ccc(C2(O)CCN(C(=O)c3cnc4c(c3)nnn4C)CC2)nc1,-3
CCCC(=O)Nc1cc(OC)c(NC(=O)c2cccc(C)c2)cc1OC,5
CCc1nn(C)c(Cl)c1CN1CCCC(OCc2ccccn2)C1 (centres undefined),8
CC(C)(C)CC(Nc1nc(-c2cccnc2)nc2c1CNC2)c1cccnc1 (centres undefined),-18
CC(C(=O)N1CCC2(CCCO2)CC1)n1cnc2ccccc21 (centres undefined),9
COc1ccc(-c2nc3c(s2)CN(S(=O)(=O)c2ccccc2C)CC3)cc1,-115*
CCn1c(C2CCN(C(=O)Cc3sc(C)nc3C)CC2)nn(C)c1=O,-47
CC1=C(C(=O)NCCc2ccccc2)C2(CCN(S(C)(=O)=O)CC2)OC1=O,25
CC(=O)N1CC2C[C@]2(NC(=O)c2cccc(F)c2)C1 (some centres undefined),144
O=C1CCCN1CC1CN(C(=O)c2ccccn2)Cc2nccn2C1 (centres undefined),-98*
O=C(c1cccnc1)N1CCc2c([nH]c3ccccc23)C1c1ccc(F)cc1 (centres undefined),76
CC(C)OC(=O)OCOP(=O)(CO[C@H](C)Cn1cnc2c(N)ncnc21)OCOC(=O)OC(C)C,-78*
Cc1cccc(Nc2nc(C(=O)Nc3cccc(C)c3C)nc3ccccc23)c1,-40
CCC[C@H](NC(=O)[C@@H]1[C@H]2CCC[C@H]2CN1C(=O)[C@@H](NC(=O)[C@@H](NC(=O)c1cnccn1)C1CCCCC1)C(C)(C)C)C(=O)C(=O)NC1CC1,-74*
COc1ccccc1CNc1nc(-c2nnc(-c3cccc(C)c3)o2)nc2ccccc12,-90*
COc1cccc2c1OCC(CN1CCOC3(CNCCOC3)C1)=C2 (centres undefined),-10
CCOc1cc(CN2C[C@@H]3CCCN3C[C@@H]2Cc2ccccc2)ccc1OCCO,10
C[C@H]1CN2C[C@H](O)CC2CN1CC(C)(C)CN1CCOCC1 (some centres undefined),24
O=C(Nc1ccc(OCc2ccccc2F)cc1)c1ccc(-n2cnnc2)cc1,34
NC(=O)C(c1ccccc1)C1CCCC1 (centres undefined),10
COc1ccc(-c2nc3ccc(C4=NNC(=O)CC4C)cc3[nH]2)cc1 (centres undefined),29
COc1ccc(S(=O)(=O)N(C)C[C@H]2OCCCC[C@H](C)Oc3ccc(NC(=O)Cc4ccccc4)cc3C(=O)N([C@H](C)CO)C[C@@H]2C)cc1,-84*
CCCS(=O)(=O)N1CC[C@H]2[C@@H]1CCN2c1nncs1,278
Cc1cc2nc(CCNC(=O)c3ccnc(N4CCN(C)CC4)c3)[nH]c2cc1C,4
SMILES,Tg IFNy HTS
COc1cccc(-c2nc3c(s2)CN(S(=O)(=O)c2ccccc2Cl)CC3)c1,-102*
C=CC(=O)N1C[C@H]2CCCC(N3CCN(c4ncccn4)CC3)[C@@H]2C1 (some centres undefined),15
Cc1ccc(S(=O)(=O)N2CCC3(CC(C(=O)NCC(C)C)=NO3)C2)cc1 (centres undefined),0
Nc1ncnc2c1ncn2C1OC(COP(=O)(O)O)C(O)C1O (centres undefined) (tested in a mixture with another compound),18
O=C(NCCCOc1ccccc1)c1c(O)cccc1O,12
CN(Cc1ccncc1)C1CCC[C@@H]2CN(S(C)(=O)=O)C[C@@H]12 (some centres undefined),5
Cc1csc2ncc(C(=O)N3CCc4ncc(Cl)cc4C3)c(=O)n12,26
Cc1oc(-c2cccc(Cl)c2)nc1Cn1c(=O)c2cccnc2n(-c2ccccc2)c1=O,-12
CCOC(=O)c1sc(NC(=O)CSc2nc(N)cc(N)n2)nc1-c1ccccc1,-2
Cc1ccoc1C(=O)N(Cc1ccccc1)CC(C)CO (centres undefined),-6
O=C(NCCc1csc(-c2ccc(F)cc2)n1)C(=O)Nc1ccccc1,-43
COC1C=COC2(C)Oc3c(C)c(O)c4c(c3C2=O)C2(C=C(NC(=O)/C(C)=C\C=C/C(C)C(O)C(C)C(O)C(C)C(OC(C)=O)C1C)C4=O)OCC(=O)O2 (centres undefined),14
CNC(=O)c1ccccc1Nc1nc(Nc2ccc3c(c2OC)CCC[C@H](N2CCN(CCO)CC2)C3)ncc1Cl,-75*
COCc1ccc(CN2CCC3(CC2)C(=O)N(C2Cc4ccccc4C2)C(=O)N3CC(C)C)o1,16
S=C(Nc1ccccc1)Nc1ccccn1,61
CN1C(=O)CCc2cc(NS(=O)(=O)c3cccc(Cl)c3)ccc21,-12
c1ccc(-n2cc(CN3CCN(c4ncnc5ccccc45)CC3)cn2)cc1,-53
O=C(Cn1ncc2c(N3CCCCCC3)ncnc21)NCc1cccc(C(F)(F)F)c1,37
COc1ccc(CNc2nc(-c3ccc(OC)cc3)nc3ccccc23)cc1,-42
COc1ccc(CNc2nc(-c3ccncc3)cc3ncccc23)cc1,10
CCSc1nc2c(c(=O)n1C)C1(CCCCC1)Cc1ccccc1-2,-73*
O=c1[nH]cc(F)c(=O)[nH]1,-96*!
CCOc1ccccc1NC(=O)Cn1c(=O)cc(C(=O)N2CCOCC2)c2ccccc21,8
CCC(=O)NCc1ccccc1-c1cc(N)nc2[nH]ccc12,3
Cc1cc(C(=O)Nc2cccc(NC(=O)Cc3ccccc3)c2)n[nH]1,-75*
SMILES,Tg IFNy HTS
CCN(CC)Cc1ccccc1NC(=O)c1cc(C)nc2c1c(C)nn2C,1
CCS(=O)(=O)N1CC[C@@]2(C[C@H](N3CCCC3=O)CCO2)C1,29
O=C(c1ccco1)N1CCCC2(CC(Oc3cccnc3)CO2)C1 (centres undefined),-67
C[C@@H]1CN([C@@H](C)CO)C(=O)c2cc(NC(=O)Nc3ccc4c(c3)OCO4)ccc2O[C@@H](C)CCCCO[C@H]1CN(C)S(=O)(=O)c1ccccc1,106
COCC1(C(=O)N2Cc3cnc(C(C)(C)C)nc3C2)CCC1,-16
Clc1ccccc1CSc1nc(NCc2ccccc2)c2ccccc2n1,-49
CCN(Cc1cccc(C(=O)Nc2cnn(C)c2)c1)Cc1nc(C)no1,6
Cc1ccc(S(=O)(=O)Nc2ccc3c(c2)C(=O)N([C@H](C)CO)C[C@@H](C)[C@H](CN(C)Cc2ccc(C(F)(F)F)cc2)O3)cc1,-20
Cc1ccc(-c2coc(-c3ccc(NC(=O)Nc4ccc5c(c4)OCO5)cc3)n2)c(C)c1,19
CN1CCC2(C=C(C(=O)NC3CC3)c3ccccc32)CC1,-3
CC(C)N(C(=O)c1ccccc1-c1ccccc1C(=O)N(C(C)C)C(C)C)C(C)C,-87*
Cc1cc(=O)n(CC(=O)NCCN2C(=O)CSC2=O)c2ccccc12,10
CCC(C)NC(=O)c1nc(Nc2cccc(C)c2)c2ccccc2n1 (centres undefined),-50
OC(C#CC(O)(c1ccccc1)c1ccccc1)(c1ccccc1)c1ccccc1,-93*
CCCCOc1ccc(C(=O)NCCc2sc(-c3ccc(Cl)cc3)nc2C)cc1,-74*
Cc1ccc2c(c1)c(=O)cc(C(F)(F)F)n2CC1(O)CCN(Cc2cccs2)CC1,-33
COc1ccc(NC(=O)CSCC(=O)O)cn1,-7
O=C(O)c1ccc(-c2ccc3cc(O)c(C45CC6CC(CC(C6)C4)C5)cc3c2)cc1,-43
Cc1oc(-c2ccc(NC(=O)/C=C/c3ccccc3)cc2)nc1Cn1cccn1,-87*
CO[C@@H]1CN(C)C(=O)c2cc(NC(=O)c3cccc(F)c3)ccc2OC[C@@H](C)N(C)C[C@H]1C,3
COc1ccc(-c2nc(Nc3ccccc3)c3ccccc3n2)cc1,-38
